PubChem BioAssay (Tox21)
Where “and” joins values, the source holds several entries; their conditions need not be identical. Equal values may be shown once. Results filed as inconclusive are left out. Where a call stands in place of a potency, no number is given. Some structures have more than one record in an assay (separate samples or runs), and their calls can disagree. Calls of active or inactive are those of the source. The call rests on the fitted dose curve; in most records, active means well fitted cell-killing curve with a large enough effect in the repeat runs; inconclusive means weak or mixed curves, or effect the other way; inactive means no such curve, though single readings can be large or run the other way.

Experiment: qHTS assay for small molecule activators of the heat shock response signaling pathway - cell viability counter screen (AID 743209); further: nearly all actives have a fitted effect of over 50% in size
Conditions: HSE-bla HeLa viability, CellTiter-Glo luminescence, 5 h; series mostly up to 62.6 µM
Text: U.S. Tox21 Program National Center for Advancing Translational Sciences [NCATS] NIH Chemical Genomics Center [NCGC] U.S. Environmental Protection Agency [EPA] National Institutes of Environmental Health Sciences [NIEHS] National Toxicology Program [NTP] U.S. Food and Drug Administration [FDA] Tox21 Assay Overview: Various chemicals, environmental and physiological stress conditions may lead to the activation of heat shock response/ unfolded protein response (HSR/UPR). There are three heat shock transcription factors (HSFs) (HSF-1, -2, and -4) mediating transcriptional regulation of the human HSR. To identify the compounds that activate HSR signaling, HSE-bla HeLa cell line (Invitrogen, Carlsbad, CA, USA) containing a beta-lactamase reporter gene under the control of the heat shock response elements was used to screen Tox21 10K compound library. The cytotoxicity of the Tox21 compound library against the HSE-bla HeLa cell line was tested in parallel by measuring the cell viability using CellTiter-Glo assay (Promega, Madison, WI) in the same wells.
Tox21 Assay Protocol Summary: The CellSensor HSE-bla HeLa cells (Invitrogen, Carlsbad, CA, USA) were dispensed at 1500 cells/6uL/well into 1536-well black wall/clear bottom plates using a Multidrop combi (Thermo Fisher Scientific, Waltham, MA) dispenser. After the assay plates were incubated at 37 C and 5% CO2 overnight, 23 nL of compounds dissolved in DMSO, positive controls or DMSO only was transferred to the assay plate by a Pintool station (Kalypsys, San Diego, CA). The plates were incubated at 37 C for 5 h. After 1 uL of LiveBLAzerTM B/G FRET substrate was added using a Flying Reagent Dispenser (FRD, Beckman Coulter, Indianapolis, IN, USA), the plates were incubated at room temperature for 2.5 h, and fluorescence intensity was measured by an Envision plate reader (PerkinElmer, Shelton, CT). For cell viability readout that measures cytotoxicity, 3 ul/well of CellTiter-Glo reagent was added into the assay plates using a FRD. After 30 min incubation at room temperature, the luminescence intensity in the plates was measured using a ViewLux (PerkinElmer) plate reader.
Potency means the concentration at half of the fitted maximal effect.

Structure (SMILES) | Potency
Cc1ccc(O)c(C(C)(C)C)c1 | 24.5 µM (active) and inactive
CCCCCCCC(=O)[O-].CCCCCCCC(=O)[O-].[Zn+2] | inactive
C=C(C)C(=O)OCC[N+](C)(C)C | inactive
CC(C)OC(=O)c1cc2c(OCC(O)CNC(C)(C)C)cccc2[nH]1 (stereo not given) | inactive
CCOc1nc2cccc(C(=O)OC(C)OC(=O)OC3CCCCC3)c2n1Cc1ccc(-c2ccccc2-c2nn[nH]n2)cc1 (stereo not given) | 13.8 µM (active)
Cc1cccc(N(C)C(=S)Oc2ccc3c(c2)C2CCC3C2)c1 (stereo not given) | inactive
Oc1c(Cl)cc(Cl)c2cccnc12 | inactive
C=CC(=O)OCC(CO)(COC(=O)C=C)COC(=O)C=C | 3.9 µM (active) and 2.45 µM (active)
CN(C)c1ccc(C2(c3ccc(N(C)C)cc3)OC(=O)c3cc(N(C)C)ccc32)cc1 | inactive
O=C(c1ccc(O)cc1O)c1ccc(O)cc1O | inactive
NC(=O)NS(=O)(=O)c1ccc(N)cc1 | inactive
Cc1c(C)c2c(c(C)c1O)CCC(C)(COc1ccc(CC3SC(=O)NC3=O)cc1)O2 (stereo not given) | inactive
N=C1N=C(N)c2cc3ccccc3cc21 | 25.9 µM (active)
O=c1cc(-c2ccc(O)cc2)oc2cc(O)cc(O)c12 | 12.3 µM (active)
CCCC(=O)OC[C@@H](OC(=O)CCC)[C@@H](OC(=O)CCC)[C@H](Cn1c2nc(=O)[nH]c(=O)c-2nc2cc(C)c(C)cc21)OC(=O)CCC | inactive
CCCCCCCCCCn1cc[n+](CCCCCCCCCC)c1C | 21.9 µM (active)
C/C(=C(/OCCOc1ccc(Cl)cc1)c1ccc(Cl)cc1Cl)n1ccnc1 | inactive
C1CCCC1 | inactive
CC(C)(C)C1CCC(CC2=C(O)c3ccccc3C(=O)C2=O)CC1 (stereo not given) | inactive
C[C@@H]1C[C@H]2[C@@H]3CCC4=CC(=O)C=C[C@]4(C)[C@@]3(Cl)[C@@H](O)C[C@]2(C)[C@@]1(OC(=O)c1ccco1)C(=O)CCl | inactive

Structure (SMILES) | Potency
Fc1ccc([C@@H]2CCNC[C@H]2COc2ccc3c(c2)OCO3)cc1 | inactive
CNCc1cc(F)ccc1Oc1ccc(Cl)c(Cl)c1 | inactive
Cc1onc(-c2c(Cl)cccc2Cl)c1C(=O)N[C@@H]1C(=O)N2[C@@H]1SC(C)(C)[C@@H]2C(=O)O | inactive
O=C(c1ccc(F)cc1)C1CCN(CCn2c(=O)[nH]c3ccccc3c2=O)CC1 | inactive
Cc1cc(O)c(C(C)(C)C)cc1Sc1cc(C(C)(C)C)c(O)cc1C | 10.9 µM (active)
Oc1ccc(N=Nc2ccccc2)cc1 | inactive
CCCCCCCCCCCCc1ccc(O)cc1 | 24.5 µM (active)
CSc1ccc(C(=O)c2[nH]c(=O)[nH]c2C)cc1 | inactive
Cc1cc(O)c(Cl)c(C)c1Cl | 38.9 µM (active)
CC(C)c1ccc2c(c1)CC[C@H]1[C@](C)(CN)CCC[C@]21C | 19.5 µM (active)
N=C1C=CC(=C(c2ccc(N)cc2)c2ccc(N)cc2)C=C1 | 30.9 µM (active)
CCN(C(=O)N(CC)c1ccccc1)c1ccccc1 | inactive
CC(C)C(C)(C)C(C)(C)C(C)(C)S | inactive
CCCCCCCCCCC=O | inactive
Nc1ccc(N)c2ccccc12 | 34.6 µM (active)
[Cl][Bi]([Cl])([c]1ccccc1)([c]1ccccc1)[c]1ccccc1 | 48.7 µM (active)
CCCCN(CCCC)C(=O)N(CCCC)CCCC | inactive
Cc1ccc2oc(CN(Cc3ccccc3)C(=O)Nc3c(F)cc(F)cc3F)c(-c3ccc(Cl)cc3)c2c1 | inactive
CCOC(=O)O[C@H](C)OC(=O)c1ccc2c(c1)cc(C(=O)NC1CCN(C(C)C)CC1)n2Cc1cc(-c2ccc(Cl)s2)on1 | 22.9 µM (active)
Cc1cccc(S(=O)(=O)O)c1C | inactive
